# Experimental data: PubChem BioAssay (NCI)
# About 83,000 compounds went through this panel and 20% of them were active in at least one assay; those are over-represented in the sample as a whole.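 Method: cells in 96-well plates; compound added at one concentration; 48 h incubation; percent growth measured; values under 10 scored active.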 Calls of active or inactive are those of the source.
# Test system: NCI-H23 lung
# Experiment: NCI-60 one-dose screen, 48 h (100 = growth as untreated, 0 = no growth, -100 = all killed)
# Conditions: 10 µM unless noted
row,Structure (SMILES),growth
1,COc1ccc2c(c1)c(-c1nc(-c3c[nH]c4ncccc34)cs1)cn2CCO,62.5% (inactive)
2,O=C(NNC(=O)c1ccc(NC(=O)c2ccccn2)cc1)Nc1ccc2ccccc2c1,96.5% (inactive)
3,COc1ccc(/C=C/C(=O)c2cc(OC)c(OC)c(OC)c2)cc1OCC(=O)Nc1nc2ccc(OC(F)(F)F)cc2s1,11.5% (inactive)
4,O=C(CN1CCCCCC1)Nc1nc2ccc(NCc3ccc(Cl)cc3)cc2s1,97.3% (inactive)
5,CCCCCCCCCCCCCCCCCCOc1ccccc1CC(=O)NCC[N+]1(C)CCCCC1,62.5% (inactive)
6,COc1cc(-c2nc3sccn3c2-c2ccnc(NCCNS(=O)(=O)c3ccc(Cl)cc3)n2)ccc1F,18.7% (inactive)
7,S=c1nc2oc(-c3ccccc3)c(-c3ccccc3)c2c(/N=C\c2ccco2)[nH]1,88.2% (inactive)
8,O=C1Nc2ccccc2/C1=C\c1c[nH]c2ccc(Br)cc12,77.4% (inactive)
9,COc1ccc(Nc2ncccc2/C=C/C(=O)c2cc(OC)c(OC)c(OC)c2)cc1,-8.11% (active)
10,COc1cc(OC)c(/C=C/C(=O)c2c(O)cc(OC)c(C3CCN(C)CC3)c2OC)c(OC)c1,-58.8% (active)
11,N#Cc1c(-c2ccccc2)nc(SCc2nnc(-c3ccc(Cl)cc3)o2)[nH]c1=O,105% (inactive)
12,CC(=O)ON1CCCC(P(=O)(OCCSC(=O)C(C)(C)C)OCCSC(=O)C(C)(C)C)C1=O (stereo not given),45.9% (inactive)
13,COc1cccc(CCNc2ncnc3c2ncn3Cc2nnc3c4ccccc4c(Cl)nn23)c1,70.1% (inactive)
14,O=C(CN1CCN(c2cc3c(cc2F)c(=O)c(C(=O)O)cn3C2CC2)CC1)N/N=C/c1ccco1,104% (inactive)
15,COc1ccc(C2=CC(c3cc(OC)c(OC)c(OC)c3)n3ncnc3N2)cc1 (stereo not given),29.1% (inactive)
16,O=C(CI)NC(=O)NC(=O)NCc1ccccc1,32.6% (inactive)
17,CC[C@]12C=CCN3CC[C@@]4(c5ccc(OC)cc5N(C)[C@H]4[C@@](O)(C(=O)OC)[C@@H]1OC(=O)CCC[P+](c1ccccc1)(c1ccccc1)c1ccccc1)[C@@H]32,-8.66% (active)
18,CC1CCN(C(=S)SCC(=O)NC(=O)c2ccccc2)CC1,102% (inactive)
19,C=C1C(=O)O[C@H]2[C@H]1CC/C(COC(=O)c1cc3cc(Cl)ccc3[nH]1)=C\CC[C@@]1(C)O[C@@H]21,-64.9% (active)
20,COC(=O)/C=C1/SC(=Nc2ccc([N+](=O)[O-])cc2)N(CCc2c[nH]c3ccc(O)cc23)C1=O,64.9% (inactive)

row,Structure (SMILES),growth
1,COc1ccc(CCN(CC(=O)N(CC(N)=O)C2CCC[C@@H]2OCc2ccccc2)C(=O)CN(C(=O)CN(CCc2ccc(Cl)cc2)C(=O)CN(C(=O)CN(C)Cc2ccccc2F)[C@H](C)C2CCCCC2)[C@H](C)C2CCCCC2)cc1OC (stereo not given in full),31.9% (inactive)
2,CC(=O)OC[C@]12CC[C@@H]([C@@H](C)c3nnc(-c4ccncc4)o3)[C@@H]1[C@H]1CC[C@@H]3[C@@]4(C)CC[C@H](OC(C)=O)C(C)(C)[C@@H]4CC[C@@]3(C)[C@]1(C)CC2,82% (inactive)
3,COc1ccc(/C(C)=C(/c2ccc(OCCCN(C)C)cc2)c2ccc(OC(=O)c3ccccc3)cc2)cc1,82.2% (inactive)
4,COc1ccc2nc(Cl)c(/C=C3\CC(c4ccccc4)=NN(c4ccccc4)C3=O)cc2c1,78.8% (inactive)
5,CC(C)(C)c1cc(Cl)c(O)c(CNCCO)c1,112% (inactive)
6,CCS/C(Nc1ccccc1)=C(\C#N)C(=O)Nc1ccc(OC)cc1,48.3% (inactive)
7,COc1ccc(/C=C/c2c(C(=O)/C=C/c3ccccc3)c(C)nc3ccccc23)cc1,20% (inactive)
8,C#COc1cccc(Nc2ncnc3cc(NC(=O)[C@@H](C)Cl)ccc23)c1,22.8% [6.25 µM] (inactive)
9,COc1ccc(Cn2cc3c(c2-c2ccccc2)CCc2cnoc2-3)cc1,27.2% (inactive)
10,Cc1cc2c(cc1C)N(C(=O)CCl)CC(=O)N2,55.7% (inactive)
11,Oc1c(CN2CCC(N3CCCCC3)CC2)cc(Cc2cc(CN3CCC(N4CCCCC4)CC3)c(O)c3ncccc23)c2cccnc12,39.3% (inactive)
12,OCCNCCNC(Cc1ccc(Cl)cc1)c1ccccc1 (stereo not given),96.2% (inactive)
13,COc1cccc(-c2cc(-c3cccc(Cl)c3)c(C#N)c(=O)[nH]2)c1,86.7% (inactive)
14,CN(C)CCCNC(=O)c1cncnc1Nc1ccc(OCc2cccc(F)c2)c(Cl)c1,61.5% (inactive)
15,O=C1Nc2ccccc2C1(c1c[nH]c2ccccc12)c1c[nH]c2ccccc12,-13.5% (active)
16,Cc1cc(Nc2ccc(C(=O)N3CCCC3)cc2)nc(NCCCNc2ccnc3cc(Cl)ccc23)n1,87.8% (inactive)
17,NC1(CO)COC(c2ccccc2)OC1 (stereo not given),109% (inactive)
18,O=C(CCCCCNC(=O)c1cc(=O)c(O)co1)Nc1ccccc1,99.1% (inactive)
19,O=S(=O)(NCCNc1nccc(-c2c(-c3cccc(O)c3)nc3occn23)n1)c1ccc(Br)cc1,53.2% (inactive)
20,C/C(=N\O)c1ccc(NC(=O)CSc2nnc(-c3cc(-c4ccc(S(N)(=O)=O)cc4)nc4ccccc34)n2-c2ccccc2)cc1,89.6% (inactive)
